In PubChem BioAssay (NCI):
Several values for one entry are separate records, joined by “and”; a condition that tells them apart may be missing. Equal values may be shown once. Compounds without any hit were thinned out: in the full panel of roughly 79,000, 15% have a hit. More than one record can exist for a structure, and the calls need not agree. Activity calls are given as the source filed them. Rule as the data show it: active = growth inhibition above about 70%; inactive = the rest.

Tests used:
[1] = NCI Yeast Anticancer Drug Screen. Data for the rad50 strain (AID 155);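 also: 0% = growth of vehicle-only cultures of the same strain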; conditions: S. cerevisiae rad50 strain growth inhibition, stronger effect = higher value
Outline: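 DNA repair mutant yeast, compound exposure, growth read-out; inhibition is taken relative to vehicle.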

[2] = NCI Yeast Anticancer Drug Screen. Data for the mec2-1 strain (AID 157); conditions: S. cerevisiae mec2-1 strain, stronger effect = higher value
Outline: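 Cells of the genetically defined mec2-1 yeast strain are incubated with test compound. Inhibition of growth is calculated against vehicle-treated controls.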

[3] = NCI Yeast Anticancer Drug Screen. Data for the sgs1 mgt1 strain (AID 161);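 also: 0% = growth of cultures given vehicle only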; conditions: S. cerevisiae sgs1 mgt1 strain, stronger effect = higher value
Outline: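 Read-out: growth inhibition vs vehicle controls. Cells: mutant yeast strain deficient in DNA damage repair.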

[4] = NCI Yeast Anticancer Drug Screen. Data for the cln2 rad14 strain (AID 165);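 also: 0% = growth equal to vehicle treated cultures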; conditions: S. cerevisiae cln2 rad14 strain, stronger effect = higher value
Outline: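 The screen exposed genetically defined yeast (cln2 rad14) to test compounds and scored growth inhibition relative to vehicle-treated controls.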

[5] = NCI Yeast Anticancer Drug Screen. Data for the bub3 strain (AID 167); conditions: S. cerevisiae bub3 mutant strain, stronger effect = higher value
Outline: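 In this screen, a yeast mutant lacking normal mitotic checkpoint function is challenged with compound. Relative growth versus vehicle gives the inhibition value.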

[6] = NCI Yeast Anticancer Drug Screen. Data for the mlh1 rad18 strain (AID 175); conditions: S. cerevisiae mlh1 rad18 strain growth inhibition, stronger effect = higher value
Outline: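 Compound-treated yeast growth, normalised to vehicle controls. Strain bears defined DNA repair mutations.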

[7] = at 5.0 µM (retest, dose inferred, filed as 0.5)
[8] = at 50.0 µM (retest, dose inferred, filed as 5.0)

Row | SMILES | growth inhibition [1, 7] | growth inhibition [1, 8] | growth inhibition ([1]; at 50.0 µM) | growth inhibition [2, 7] | growth inhibition [2, 8] | growth inhibition ([2]; at 50.0 µM) | growth inhibition [3, 7] | growth inhibition [3, 8] | growth inhibition ([3]; at 50.0 µM) | growth inhibition [4, 7] | growth inhibition [4, 8] | growth inhibition ([4]; at 50.0 µM) | growth inhibition [5, 7] | growth inhibition [5, 8] | growth inhibition ([5]; at 50.0 µM) | growth inhibition [6, 7] | growth inhibition [6, 8] | growth inhibition ([6]; at 50.0 µM)
1 | COc1ccc2c(c1O)-c1cccc3c1[C@@H](C2)N(CCCl)CC3 | 30% (inactive) | 90% (active) | 67.6% (inactive) | 15% (inactive) | 99% (active) | 70.8% (active) | 28% (inactive) | 95% (active) | 57.6% (inactive) | 13% (inactive) | 66% (inactive) | 35.4% (inactive) | 19% (inactive) | 98% (active) | 44.4% (inactive) | 52% (inactive) | 98% (active) | 86.6% (active)
2 | CC1=CC2OC3CC4OC(=O)/C=C/C=C/C(C(C)O)OCC(O)C(C)CC(=O)OCC2(CC1O)C4(C)C31CO1 (stereo not given) | 39% (inactive) | 96% (active) | 90.4% (active) | 40% (inactive) | 99% (active) | 91.9% (active) | 48% (inactive) | 94% (active) | 92.2% (active) | 34% (inactive) | 94% (active) | 90.3% (active) | 25% (inactive) | 95% (active) | 91% (active) | 42% (inactive) | 98% (active) | 89.2% (active)
3 | Nc1c(Br)cc(Br)c2c1C(=O)c1ccccc1C2=O | 5% (inactive) | -1% (inactive) | -10.6% (inactive) | 2% (inactive) | 0% (inactive) | -9.45% (inactive) | 3% (inactive) | 0% (inactive) | 11.6% (inactive) | 0% (inactive) | 3% (inactive) | 41.9% (inactive) | 1% (inactive) | 4% (inactive) | 7.65% (inactive) | 9% (inactive) | -1% (inactive) | 4.5% (inactive)
4 | O=P(CP(=O)(c1ccccc1)c1ccccc1)(c1ccccc1)c1ccccc1.[CH3][Sn]([CH3])([Cl])[Cl] | 6% (inactive) | 27% (inactive) | 21.4% (inactive) | 21% (inactive) | 9% (inactive) | 89.3% (active) | 5% (inactive) | 8% (inactive) | 22.9% (inactive) | 3% (inactive) | -12% (inactive) | 8.35% (inactive) | 0% (inactive) | 8% (inactive) | 4.25% (inactive) | 2% (inactive) | 15% (inactive) | 19.4% (inactive)
5 | CCC[CH2][Sn]1([CH2]CCC)[O]N=Cc2ccccc2[O]1 | 46% (inactive) | 94% (active) | 86.8% (active) | 50% (inactive) | 97% (active) | 90.5% (active) | 79% (active) | 98% (active) | 88.2% (active) | 62% (inactive) | 97% (active) | 87.1% (active) | 85% (active) | 98% (active) | 90.1% (active) | 73% (active) | 97% (active) | 88.3% (active)
6 | Cn1cnc(C(=N)[Se])c1N | 63% (inactive) | 94% (active) | 83.4% (active) | 30% (inactive) | 91% (active) | 71% (active) | 27% (inactive) | 53% (inactive) | 30.8% (inactive) | 2% (inactive) | 15% (inactive) | -24.8% (inactive) | 51% (inactive) | 94% (active) | 91.4% (active) | 78% (active) | 94% (active) | 67.7% (inactive)
7 | O=S(=O)(F)c1ccc(Cl)cc1C[P+](c1ccccc1)(c1ccccc1)c1ccccc1 | 20% (inactive) | 77% (active) | 45.9% (inactive) | 22% (inactive) | 82% (active) | 19.9% (inactive) | 13% (inactive) | 76% (active) | 53.5% (inactive) | 0% (inactive) | 54% (inactive) | 11.1% (inactive) | 12% (inactive) | 82% (active) | 38.2% (inactive) | 20% (inactive) | 86% (active) | 69% (inactive)
8 | C[N+](C)=C1C=CC(=C2C=CSC=C2)C=C1 | 22% (inactive) | 45% (inactive) | 11.1% (inactive) | 27% (inactive) | 36% (inactive) | 10.3% (inactive) | 20% (inactive) | 46% (inactive) | 59.8% (inactive) | 29% (inactive) | 45% (inactive) | 25% (inactive) | 17% (inactive) | 72% (active) | 79.2% (active) | 26% (inactive) | 52% (inactive) | 89.8% (active)
9 | C=Cc1c2ccccc2cc2ccccc12 | 44% (inactive) | 82% (active) | 86.2% (active) | 42% (inactive) | 82% (active) | 75.2% (active) | 26% (inactive) | 31% (inactive) | 83.3% (active) | 44% (inactive) | 60% (inactive) | 77% (active) | 50% (inactive) | 36% (inactive) | 81.2% (active) | 34% (inactive) | 74% (active) | 75% (active)
10 | CCOC(=O)NC(=S)[S][Sb]([S]C(=S)NC(=O)OCC)[S]c1nc2ccc(N=Nc3ccc(NS(=O)(=O)c4ccc(NC(=O)C(N5CC5)(N5CC5)N5CC5)cc4)cc3)cc2s1 | 70% (active) | 99% (active) | 99.2% (active) | 33% (inactive) | 99% (active) | 99.6% (active) | 46% (inactive) | 99% (active) | 99.5% (active) | 16% (inactive) | 98% (active) | 99% (active) | 24% (inactive) | 99% (active) | 99.3% (active) | 80% (active) | 99% (active) | 99.2% (active)
11 | C[C@@H]1CC[C@@]2(NC1)O[C@H]1C[C@H]3[C@@H]4CC[C@H]5C[C@@H](O)CC[C@]5(C)[C@H]4CC[C@]3(C)[C@H]1[C@@H]2C | 45% (inactive) | 98% (active) | 92.8% (active) | 30% (inactive) | 98% (active) | 93.5% (active) | 61% (inactive) | 100% (active) | 93.9% (active) | 46% (inactive) | 99% (active) | 92% (active) | 46% (inactive) | 99% (active) | 93.5% (active) | 31% (inactive) | 98% (active) | 87.7% (active)
12 | N#CC(C#N)=Cc1cccc([N+](=O)[O-])c1 | 42% (inactive) | 89% (active) | -15.1% (inactive) and 98.2% (active) | 29% (inactive) | 92% (active) | -11.1% (inactive) and 90.8% (active) | 13% (inactive) | 84% (active) | -24.4% (inactive) and 99.2% (active) | 1% (inactive) | 28% (inactive) | -4.8% (inactive) and 93.7% (active) | 9% (inactive) | 76% (active) | -8.45% (inactive) and 99.5% (active) | 33% (inactive) | 92% (active) | -27.9% (inactive) and 97.8% (active)
13 | COc1cc(C(c2c(O)c3ccccc3oc2=O)c2c(O)c3ccccc3oc2=O)cc(OC)c1O | 4% (inactive) | 20% (inactive) | 75% (active) | -2% (inactive) | 19% (inactive) | 44.3% (inactive) | -2% (inactive) | 12% (inactive) | 54.7% (inactive) | 0% (inactive) | 0% (inactive) | 70.8% (active) | -5% (inactive) | -10% (inactive) | 50% (inactive) | -7% (inactive) | 2% (inactive) | 90.6% (active)
14 | CCC[CH2][Sn]1([CH2]CCC)[O]C(=O)C(C(C)C)N=Cc2ccccc2[O]1 (stereo not given) | 15% (inactive) | 15% (inactive) | 89.8% (active) | 17% (inactive) | 17% (inactive) | 93% (active) | 12% (inactive) | 12% (inactive) | 90.8% (active) | 7% (inactive) | 7% (inactive) | 91.6% (active) | -4% (inactive) | -4% (inactive) | 90.8% (active) | -2% (inactive) | -2% (inactive) | 88.5% (active)
15 | S=C(S)N1CCCCC1 | 42% (inactive) and 15% (inactive) | 57% (inactive) and 13% (inactive) | 73.5% (active) and 45.1% (inactive) and 29.9% (inactive) | 38% (inactive) and 19% (inactive) | 60% (inactive) and 6% (inactive) | 45.7% (inactive) and 90.3% (active) and 31.6% (inactive) | 42% (inactive) and 15% (inactive) | 99% (active) and 41% (inactive) | 60.5% (inactive) and 97.8% (active) and 25.5% (inactive) | 76% (active) and 3% (inactive) | 99% (active) and -48% (inactive) | 29.4% (inactive) and 33.2% (inactive) and 0.25% (inactive) | 56% (inactive) and 0% (inactive) | 90% (active) and -1% (inactive) | 37.6% (inactive) and 99.3% (active) and -10.9% (inactive) | 46% (inactive) and 31% (inactive) | 56% (inactive) and 27% (inactive) | 52.8% (inactive) and 70.8% (active) and 59.6% (inactive)
